This is a sample that favours compounds with a hit; in the whole collection about 4.3% have one here.
NR3A LBD binder = modulators (binders) of human NR3A ligand-binding domain | NR3A LBD differential scanning fluorimetry, Tm shift; 0% = protein alone, 100% = glycine-bound protein | Tm shift relative to glycine control, % at 25 µM | 340,000 tested, 2.5% active | AID 1259313;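 active = melting temperature shift of at least 10% of the positive control shift, at one fixed dose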
FAS TE block = inhibitors of human fatty acid synthase thioesterase domain. P49327. recombinant FAS-TE, OMFH fluorogenic substrate, fluorescence endpoint. inhibition, % at 15 µM. 360,000 tested, 0.67% active. AID 602261;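 active = compounds whose normalised, plate-corrected inhibition of enzyme fluorescence in the single-dose primary screen is 50% or more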
NadD inh = NadD (S. aureus) enzyme inhibition; purified NadD enzyme, colorimetric absorbance read-out; inhibition, % at 20 µM; 360,000 tested, 0.78% active; in the data active = inhibition above about 26%
rCAG RNA binder = molecules binding r(CAG) RNA repeats | r(CAG) RNA repeat, TO-PRO-1 dye displacement fluorescence | inhibition, % at 3 µM | 370,000 tested, 1.3% active | AID 651821;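 active = inhibition above the plate cutoff, the mean of all test compounds on that plate plus 3 SD, cut at about 35% in these data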;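 also: higher means more dye released from RNA so lower well fluorescence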
Of the large screens only hits and unclear results are named; the others gave an inactive call.

CCCCOC(=O)c1ccc(NC(C)=O)cc1	none
Cc1ccc(NC(=O)CSc2nc(C)cc(=O)[nH]2)c(C)c1	none (no result: NR3A LBD binder, FAS TE block, NadD inh)
Cc1cc2c(cc1C)NC(CC(=O)NCc1ccccc1)C(=O)N2 (centres undefined)	none
COc1ccc(C(=O)Nc2ccc(N3CCCCC3)cc2)cc1Br	NR3A LBD binder 10
Oc1ccccc1C=NNc1nc2ccccc2s1	NR3A LBD binder 31
CC(C)C[C@@H]1COc2cc(Br)ccc2S(=O)(=O)N1Cc1cn(Cc2ccc(F)cc2)nn1	none (no result: NR3A LBD binder, FAS TE block, NadD inh)
CCCc1cc(=O)[nH]c(NCCc2ccccc2)n1	none
Cc1cc(NCCCn2ccnc2)n2nc(-c3ccc(Cl)cc3)cc2n1	none
CN1CCN(C(=O)CN2C(=O)NC(C)(c3ccc4ccccc4c3)C2=O)CC1 (centres undefined)	none
O=c1cc(-c2ccc(O)cc2)oc2cc(O)cc(O)c12	NR3A LBD binder 17
O=C(CCc1ccccc1)N[C@H]1[C@@H](OC(=O)c2ccco2)CCC[C@@]12C(=O)N(Cc1ccccc1)c1ccccc12	none (no result: NR3A LBD binder, FAS TE block, NadD inh)
CCN(C(=O)[C@@H](C)[C@@H](O)c1ccc(C(C)=O)cc1)c1ccccc1	none (no result: NR3A LBD binder, FAS TE block, NadD inh)
CC12CCC(C(=O)NCc3ccc(Cl)cc3)(OC1=O)C2(C)C (centres undefined)	NR3A LBD binder 11
Cc1cc(N2C(=O)C(O)=C(C(=O)c3cc4ccccc4o3)C2c2ccc([N+](=O)[O-])cc2)no1 (centres undefined)	rCAG RNA binder 45.5
COc1ccc(OC)c(-c2csc(NC(=O)CSc3ccc([N+](=O)[O-])cc3)n2)c1	NR3A LBD binder 12
COc1ccc(OC)c2c1sc(=NC(=O)c1ccco1)n2C	NR3A LBD binder 16
NC(=O)c1ccsc1NC(=O)COC(=O)Cc1cccc2ccccc12	NR3A LBD binder 24
O=C(CSc1ccc(-c2ccc(Cl)cc2)nn1)Nc1ccc2c(c1)OCCO2	NR3A LBD binder 12
COC(=O)[C@]1(CNS(=O)(=O)c2ccc(F)cc2)CC(=O)N(C)[C@@H]1c1ccccc1	none (no result: NR3A LBD binder, FAS TE block, NadD inh)
CCOC(=O)c1cnc(SC)nc1Sc1ccccc1Cl	NR3A LBD binder 20
c1ccc(Cc2cnc(N3CCN(Cc4csc5ccccc45)CC3)nc2)cc1	none (no result: NR3A LBD binder, FAS TE block, NadD inh)
COCCCN=Cc1c(C)[nH]n(-c2ccc(Br)c(C)c2)c1=O	NR3A LBD binder 66
O=C(c1ccc(N2CCOCC2)c([N+](=O)[O-])c1)N1CCCCC1	none
COC(=O)[C@H]1C[C@@]2(N3CCCC3)c3ccccc3N[C@H]2N1S(=O)(=O)c1ccc([N+](=O)[O-])cc1	none (no result: NR3A LBD binder, FAS TE block, NadD inh)
Cc1ccc(/C=N/NS(=O)(=O)c2ccccc2)o1	NR3A LBD binder 21
Cc1cc(NC(=O)c2cc([N+](=O)[O-])ccc2Cl)no1	none
CCCCCCC1C(C#N)=C(N)OC2=C1C(=O)CC(C)(C)C2 (centres undefined)	NR3A LBD binder 44
COc1ccc(S(=O)(=O)N(C)CC(=O)NCCC2=CCCCC2)cc1OC	NR3A LBD binder 13
CCCNC(=S)N1CCN(c2nc(-c3ccc(C)cc3)cs2)CC1	NR3A LBD binder 12
Nc1cc(=O)[nH]c(SCc2cccc3ccccc23)n1	none
Nc1nc2nonc2nc1N1CCCCC1	NR3A LBD binder 15.1
Cc1ccc(C)c(NC(=O)c2cc(-c3ccc(Cl)cc3)nc3ccccc23)c1	none (no result: NR3A LBD binder, FAS TE block, NadD inh)
Nc1nc(-c2ccccc2)nc2sc3c(c12)CCCC3	NR3A LBD binder 14
CCCOc1ccc(/C=C/C(=O)Nc2ccc([N+](=O)[O-])cc2)cc1	NR3A LBD binder 27
O=C(Nc1cccc(Cl)c1)Nc1nnc(CC2=CCCCC2)s1	NR3A LBD binder 29.5
CC(=O)Nc1ccc(/C=N/Nc2nc3ccccc3s2)cc1	NR3A LBD binder 16
Cc1cc(NC(=O)c2oc3ccccc3c2C)ccc1-n1cnnn1	NR3A LBD binder 23
Cc1ccc([N+](=O)[O-])cc1NC(=O)c1c(-c2ccccc2)noc1C	NR3A LBD binder 13
O=C(CCS(=O)(=O)c1cc2c(cc1Br)CCN2C(=O)C1CC1)N1CCN(c2ccccn2)CC1	none (no result: NR3A LBD binder, FAS TE block, NadD inh)
S=c1[nH]nc(-c2ccccc2)n1/N=C/C=C/c1ccco1	none
O=C(N/N=C/c1c(Cl)cccc1Cl)c1ccc(-n2cnnn2)cc1	none
CC(=O)NCCC(=O)Nc1sc2c(c1-c1nc3ccccc3[nH]1)CCCC2	none
CC(C)[C@H]1/C(=C/C2CC2)N2C(=O)C[C@@H](c3ccccc3)N=C2N1Cc1ccc2c(c1)OCO2	none (no result: NR3A LBD binder, FAS TE block, NadD inh)
COc1ccc(OC)c(Nc2nc(N(C)c3ccccc3)nc(N)c2[N+](=O)[O-])c1	NR3A LBD binder 12
Cc1ccc(N(CC(=O)Nc2ccccc2C(=O)N2CCOCC2)S(C)(=O)=O)cc1	NR3A LBD binder 13
Nc1c(Cl)ncnc1N/N=C/c1ccc(O)cc1	NR3A LBD binder 14
O=S1(=O)c2ccc(Br)cc2OC[C@@H](Cc2ccccc2)N1Cc1cn(Cc2ccc(F)cc2)nn1	none (no result: NR3A LBD binder, FAS TE block, NadD inh)
CC(=O)c1ccc(S(=O)(=O)N2CCN(CC(=O)NC(=O)NC3CCCCC3)CC2)cc1	none
Oc1nc(Nc2cccc(Cl)c2)sc1/C=C1\C=Nc2ccccc21	NR3A LBD binder 37, rCAG RNA binder 55
NS(=O)(=O)c1ccc(NC(=O)COC(=O)c2ccc(S(=O)(=O)N3CCOCC3)cc2)cc1	NR3A LBD binder 14
CCOC(=O)[C@]12CCCC=C1N(Cc1ccc(OC)cc1)C(=O)[C@@H]2CC(=O)N1CCC(c2ccccc2)CC1	none (no result: NR3A LBD binder, FAS TE block, NadD inh)
O=C(NNC(=O)c1cccc2ccccc12)c1cccc(Cl)c1	NR3A LBD binder 12.5
Nc1ccc2c(c1)C(=O)c1ccc(Br)cc1-2	NR3A LBD binder 26
COc1ccc2nc(Nc3ccccc3)sc2c1	NR3A LBD binder 30
COC(=O)C[C@@H]1CC[C@H]2[C@H](COc3ccc(NC(=O)C4CCC4)cc3C(=O)N2C)O1	none (no result: NR3A LBD binder, FAS TE block, NadD inh)
O=C(CN1CCc2onc(-c3ccc(-n4cc(-c5ccccc5)nn4)cc3)c2C1=O)N1CCOCC1	none (no result: NR3A LBD binder, FAS TE block, NadD inh)
Oc1cccc(Nc2nc(O)c(/C=C3\C=Nc4ccccc43)s2)c1	NR3A LBD binder 21, rCAG RNA binder 48
O=C(O)c1ccc2c(c1)C(=O)/C(=C/c1ccccc1)C2=O	NR3A LBD binder 26
O=C(CCCOc1ccc(Cl)cc1Cl)N/N=C/c1ccccc1O	NR3A LBD binder 17.8

Compound activity: PubChem, several laboratories
